From PubChem BioAssay
The full list was thinned out, with hits kept by preference.
ALOX12 inh = Primary qHTS assay for inhibitors of human arachidonate 12S-lipoxygenase (ALOX12): Round 2; Polyunsaturated fatty acid lipoxygenase ALOX12 (Homo sapiens), P18054; purified 12hLO, xylenol orange hydroperoxide absorbance; Potency, µM (highest dose often 108 µM), for the others: at the highest dose activity change, negative = inhibition, most hits filed as inhibitors; 1.1% of 580,000 active; AID 1671190, 2021; note: potency is the fitted concentration of half-maximal effect
Target sequence (P18054 whole entry, looked up): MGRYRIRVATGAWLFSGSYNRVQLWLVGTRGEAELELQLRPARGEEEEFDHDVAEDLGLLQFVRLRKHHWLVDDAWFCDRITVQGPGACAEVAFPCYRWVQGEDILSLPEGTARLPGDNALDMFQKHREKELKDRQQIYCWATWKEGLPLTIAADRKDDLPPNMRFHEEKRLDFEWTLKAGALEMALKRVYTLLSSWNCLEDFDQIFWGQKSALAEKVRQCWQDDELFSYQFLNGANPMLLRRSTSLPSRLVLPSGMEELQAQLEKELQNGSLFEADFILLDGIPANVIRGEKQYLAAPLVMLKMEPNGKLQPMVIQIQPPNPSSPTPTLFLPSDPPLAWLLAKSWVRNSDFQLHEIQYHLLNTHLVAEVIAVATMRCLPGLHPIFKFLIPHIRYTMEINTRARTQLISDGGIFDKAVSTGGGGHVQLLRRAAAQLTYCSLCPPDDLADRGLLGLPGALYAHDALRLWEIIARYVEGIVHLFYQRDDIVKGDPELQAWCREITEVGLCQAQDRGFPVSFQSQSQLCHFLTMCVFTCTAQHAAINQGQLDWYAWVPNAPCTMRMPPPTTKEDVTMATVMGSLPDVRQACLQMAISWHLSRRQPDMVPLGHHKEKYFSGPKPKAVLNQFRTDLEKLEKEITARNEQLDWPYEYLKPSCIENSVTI
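Purified human 12hLO at 150 nM in 25 mM Hepes, 0.01% Triton X-100, pH 7.0, preincubated 15 min at room temperature with compound. Reaction started with 40 uM arachidonic acid, 30 min at room temperature. Hydroperoxide measured by Fe-xylenol orange, 573/405 nm absorbance ratio.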
HT1080 IDH1KD tx = qHTS for induction of synthetic lethality in tumor cells producing 2HG: qHTS for the HT-1080-IDH1KD cell line; Potency, µM (series often up to 46.1 µM), inactives show at the top dose activity, negative = toxicity, most hits filed as cytotoxic; AID 686971, 2013; 2% of 360,000 active; HT-1080 IDH1 knockdown viability, ATP luminescence, 48 h;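 note: potency is the fitted concentration of half-maximal effect; 0% = DMSO wells and -100% = cell-free medium wells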
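In this qHTS, HT-1080 cells depleted of IDH1 are exposed for 48 h at 37 °C to compound titrations. Toxicity is scored from CellTiter-Glo luminescence, with DMSO as full viability and medium alone as none.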
DT40 TDP1 no CPT = qHTS for Inhibitors of human tyrosyl-DNA phosphodiesterase 1 (TDP1): qHTS in cells in absence of CPT; DT40 Tdp1-/- hTDP1 cells, no CPT, ATP luminescence, 48 h; Potency, µM (highest dose often 46.2 µM), without a hit: top-dose activity change, negative = growth inhibition, most hits filed as inhibitors; 15% of 420,000 active; note: potency is the fitted concentration of half-maximal effect; nearly all actives have a fitted effect of over 55% in size
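Stably hTDP1-transfected Tdp1-null chicken DT40 cells were treated with library compounds minus camptothecin and grown for at least 48 hr at 37 °C, after which cellular ATP was quantified by luminescence.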
DT40 TDP1 CPT = qHTS for Inhibitors of human tyrosyl-DNA phosphodiesterase 1 (TDP1): qHTS in cells in presence of CPT; chicken DT40 Tdp1-/-;hTDP1 cells + 20 nM CPT, ATP luminescence, 48 h; Potency, µM (series often up to 46.2 µM), for inactives: top-dose activity change, negative = growth inhibition, usual class: inhibitors; 12% of 420,000 active; AID 686979, 2013; note: potency is the fitted concentration of half-maximal effect; nearly all actives have a fitted effect of over 55% in size
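Chicken DT40 Tdp1-/- cells stably complemented with human TDP1 were seeded at 400 cells/well in medium containing 20 nM camptothecin, exposed to pin-transferred compounds, and grown at 37 °C for at least 48 hr. Viability was read as ATP luminescence.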
IL1B secr inh = qHTS for Inhibitors of Inflammasome Signaling: IL-1-beta AlphaLISA Primary Screen; THP-1 LPS/ATP IL-1B secretion, AlphaLISA, 16 h; hits give low values; activity change, % at 57.5 µM; 4.7% of 360,000 active; AID 743279, 2014; in the data active = activity change below about -50%; inconclusive = mostly about -30% to -49%
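Secreted IL-1B measured by AlphaLISA bead assay after 16 h compound exposure of THP-1 cells; compounds (final up to 57.5 uM) added 1 h before LPS (250 ng/mL) and ATP (1.25 mM) stimulation; lower signal means less secretion.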
HT1080-NT tox = qHTS for induction of synthetic lethality in tumor cells producing 2HG: qHTS for the HT-1080-NT fibrosarcoma cell line; HT-1080-NT fibrosarcoma viability, CellTiter-Glo ATP luminescence, 48 h; Potency, µM (series often up to 46.1 µM), without a hit: top-dose activity, negative = less viability, usual class: cytotoxic; 1.6% of 360,000 active; AID 686970, 2013;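 note: NT is the 2HG producing partner of a matched IDH1 knockdown line; potency is the fitted concentration of half-maximal effect; 0% = DMSO-treated cells and -100% = media-only wells without cells; nearly all actives have a fitted effect of over 55% in size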
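Viability by CellTiter-Glo luminescence after 48 h compound exposure at 37C of HT-1080-NT cells (750/well, RPMI, 5% FBS). % activity scaled between DMSO wells and medium-only wells, then curve-fitted and categorized by curve class.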
An asterisk follows results filed as active; ? = inconclusive; . = no result shown; ! = a repeat was not active; [ ] = another dose, or the depositor's remark. Unless noted, calls come from the whole dose curve; as a rule, active = well fitted curve in the direction sought with a large enough effect; inconclusive = small, poorly fitted or top-dose-only effect, or another doubt; inactive = no such curve, though single readings can be large; an effect the other way counts as inactive or inconclusive. Unless noted, % is set by controls: 0 for no effect and ±100 for the full control effect.

SMILES	ALOX12 inh	HT1080 IDH1KD tx	DT40 TDP1 no CPT	DT40 TDP1 CPT	IL1B secr inh	HT1080-NT tox
CCCN(CCC)[C@@H]1CCc2c(OC)cccc2[C@@H]1C	1%	.	15µM*	?	.	.
CCc1cc2c(cc1-c1csc(C/C(N)=N/O)n1)C(C)(C)CCC2(C)C	-10%	?	18µM*	?	-19	?
NCCCCN=C(N)N	0%	.	6.7µM*!	8.4µM*!	.	.
C[n+]1c(-c2ccccc2)c2cc(N)ccc2c2ccc(N)cc21	?	1.3µM*	0.16µM*	0.52µM*	0	6.5µM*
Cc1n[nH]c(C)c1CCCCOc1ccc([N+](=O)[O-])cc1	-16%	-2%	?	15µM*	12	8%
COC(=O)C1=C(c2cccc(OC)c2OC)C[C@@H]2CC[C@H]1N2C(=O)N1CCCCC1	-10%	2%	.	?	36	12%
N#Cc1cc2c(cc1C(=O)c1cccs1)OCCO2	-5%	.	.	.	.	.
CN(C(=O)Oc1ccc([N+](=O)[O-])cc1)c1ccccc1	10%	3%	-6%	4%	-56*	0%
c1cnc(OCCN2CC2)cn1	12%	-6%	13µM*	8.2µM*	-2	-3%
CCOC(=O)C1(CCCc2ccccc2)CCN(C2CCCC2)CC1	-13%	-27%	?	18µM*	-74*	-18%
COCCCn1c(N)c(C(=O)OC(C)COC)c2nc3ccccc3nc21 (configuration not stated)	0%	-3%	-17%	-8%	-20	-4%
CCCS(=O)(=O)NC[C@H]1C[C@@H]2CCN1C[C@@H]2c1cc(C2CCCCC2)nn1C	42%[176 µM]	.	.	.	.	.
O=C(COc1ccccc1)N1CCN(C/C=C/c2ccccc2)CC1	2%	1%	21µM*	16µM*	-13	3%
COC(=O)C1=C(c2ccc(F)cc2F)C[C@@H]2CC[C@H]1N2C(=O)N1CCC(O)(c2ccc(Cl)cc2)CC1	-15%	-1%	18µM*	21µM*	-78*	-19%
CCN(CC)C(=O)c1ccc(NC(=O)Nc2ccccc2F)cc1	0%	5.2µM*	9.2µM*	4.6µM*	-15	7.3µM*
CN1CN(c2ccccc2)C2(CCN(CCCSc3ccccc3NC(=O)/C=C/c3ccccc3)CC2)C1=O	?	?	?	?	-71*	?
C=CCn1c(O)c(C(C)=O)c(=O)[nH]c1=O (tested in a mixture with another compound)	83%	13%	9%	4%	-18	1%
COc1cc2c(c(OC)c1OC)-c1ccc(O)cc1[C@@H](NC(C)=O)CC2	-2%	0.016µM*	0.16µM*	0.23µM*	50	0.033µM*
O=C(Cn1cc(C(=O)c2ccccc2)c2ccccc21)Nc1ccc(Br)cc1	-18%	.	23µM*	?	.	.
CCOC(=O)c1c(-n2c(C)cc(C=C3C(=O)NC(=O)NC3=O)c2C)sc2c1CCCC2	-20%	0%	18µM*	?	-15	9%
CCn1c(C2CCCNC2)nn(C)c1=O (configuration not stated)	27%	.	.	.	.	.
COc1ccccc1NC(=O)N(Cc1ccc2c(c1)OCO2)C1CCN(Cc2ccccc2)CC1	?	.	5.2µM*	4.6µM*	.	.
CCc1ccccc1NC(=O)c1cccn(Cc2ccccc2F)c1=O	0%	.	-1%	-10%	.	.
Cc1ccc(S(=O)(=O)NC[C@H]2C[C@@H]3CCN2C[C@@H]3CN(C)CCc2ccccn2)cc1	28%	.	.	.	.	.
Cc1ccccc1-c1ccc2n(c1=O)C[C@H]1C[C@@H]2CN(C(=O)c2ccc(F)cc2)C1	-15%[176 µM]	.	.	.	.	.
SMILES	ALOX12 inh	HT1080 IDH1KD tx	DT40 TDP1 no CPT	DT40 TDP1 CPT	IL1B secr inh	HT1080-NT tox
O=C1NC(=O)C(=Cc2cc3c(cc2[N+](=O)[O-])OCO3)C(=O)N1	?	0%	?	-3%	19	1%
C=CCn1c(O)c(C(C)=NCc2cc(OC)cc(OC)c2)c(=O)[nH]c1=O	-1%	5.8µM*	1.6µM*	4.1µM*	71	3.7µM*
COC(=O)c1ccc(CCN)cc1	-38%	.	.	.	.	.
CN1CCOC[C@H]2CCNC[C@H]21	59%	.	.	.	.	.
COc1ccccc1CN1CCN(Cc2ccc(Cl)cc2)CC1	?	2%	21µM*	-20%	-3	-3%
COc1cc2c(c(OC)c1OC)-c1ccc(O)c(=O)cc1[C@@H](NC(C)=O)CC2	-11%	5.2µM*	6.5µM*	5.2µM*	99	6.5µM*
O=C1CO[C@H]2CN(C3CCOCC3)C[C@H]2N1Cc1ccncc1	76%[176 µM]	.	.	.	.	.
CCOC(=O)C1(c2ccccc2)CCN(CCC(=O)Nc2ccccc2OC)CC1	2%	4%	12µM*	21µM*	8	-4%
OCC1CN(C2CCC2)CC12CCN(Cc1ccncc1)CC2 (configuration not stated)	111%	.	.	.	.	.
CCCCCc1nc2ccccc2c(=O)n1-c1ccc(C)cc1	-22%	.	?	-25%	.	.
CS(=O)(=O)N(C1CC1)C1CCOC2(CCNCC2)C1 (configuration not stated)	5%	.	.	.	.	.
O=C(NCCN1CCC2(CC1)C(=O)NCN2c1ccccc1)c1cccc2c1-c1ccccc1C2=O	6%	.	.	.	.	.
COCC1CN(C)CC12CCN(Cc1cccc(OC)n1)CC2 (configuration not stated)	86%	.	.	.	.	.
Cc1ccc(COc2ccc(CC(C)N)cc2)cc1 (configuration not stated)	13%	.	.	.	.	.
